Assay results reported in PubChem BioAssay (Tox21).
Results filed as inconclusive are left out. Where a call stands in place of a potency, no number is given. Activity calls are given as the source filed them. Calls follow the shape of the full dose curve.

Assay: p53 small molecule agonists, cell-based qHTS assay with rat liver microsomes: qHTS cell viability counter screen (AID 1963580); also: nearly all actives have a fitted effect of over 45% in size
Conditions: p53RE-bla HCT-116 + rat microsomes, ATP viability, 16 h; series mostly up to 66 µM
Description: National Center for Advancing Translational Sciences [NCATS]
Division of Preclinical Innovation [DPI]
U.S. Environmental Protection Agency [EPA]
National Institutes of Environmental Health Sciences [NIEHS]
National Toxicology Program [NTP]
U.S. Food and Drug Administration [FDA]
p53, a tumor suppressor protein, is activated following cellular insult, including DNA damage and other cellular stresses. The activation of p53 regulates cell fate by inducing DNA repair, cell cycle arrest, apoptosis, or cellular senescence. The activation of p53, therefore, is a good indicator of DNA damage and other cellular stresses. The CellSensor p53RE-bla HCT-116 cell line contains a stably integrated beta-lactamase reporter gene under control of the p53 response elements. The activation of the reporter gene under culture conditions can be detected by fluorescence intensity. This cell line was used to screen the Tox21 10K compound library in the condition of presence of rat liver microsomes and to identify agonists that activate the p53 signaling pathway after in vitro metabolic activation (Ooka et al., Archive of Toxicology 96:1975-1987, 2022). The cytotoxicity of the Tox21 compound library against the p53 RE-bla HCT-116 cell line was tested in parallel by measuring the intra cellular ATP content in the same wells.
Tox21 Assay Protocol Summary:
The p53RE-bla cells were dispensed at 4,000cells/3ul/well in 1536-well black-clear bottom plates. After the assay plates were incubated at 37 C, 5% CO2 incubator for 5 hours, 23 nL of compounds dissolved in DMSO, positive controls or DMSO only was transferred to the assay plate. Following compound addition, 3 uL of rat liver microsomes (Molecular Toxicology, Boone, NC) at final concentration of 0.5 mg/mL and 1uL of B-Nicotinamide adenine dinucleotide 2'-phosphate (NADPH) at final concentration of 0.5 mg/mL were transferred to the assay plate. The plates were incubated at 37 C for 16 hours. 1 uL of LiveBLAzer detection mixture was added to each well and the plates were incubated at room temperature in the dark for 2 h. Fluorescence intensity at 460 and 530 nm emission and 405 nm excitation were measured by an Envision plate reader. For cell viability readout that measures cytotoxicity, 4 ul/well of CellTiter-Glo reagent was added into the assay plates using a Flying Reagent Dispenser. After 30 min incubation at room temperature, the luminescence intensity in the plates was measured using a ViewLux plate reader.
For `CC(=O)Nc1ccc(OCC(O)CNC(C)C)cc1` (stereo not given), the Potency was “inactive”. For `O=C(OCc1ccccc1)C(=O)OCc1ccccc1`, the Potency was “inactive”. For `CCOC(=O)CC1(C)OCC(C)O1` (stereo not given), the Potency was “inactive”. For `CC(C)(C)NCC(O)COc1cccc2c1C[C@H](O)[C@H](O)C2` (stereo not given in full), the Potency was “inactive”. In the case of `CCOC(=O)[C@H](C)O`, the Potency is reported as “inactive”. With `CO[Si](CCCNc1ccccc1)(OC)OC` the Potency was “inactive”. In the case of `CCC(CC)C(=O)O`, the Potency is reported as “inactive”. For `Clc1cccnc1`, the Potency was “inactive”. With `CCc1nccnc1CC` the activity change, negative = cytotoxicity was -5.78% [at 13.5 µM] (inactive). In the case of `N=c1ccn2c(n1)O[C@H]1[C@H](O)[C@@H](CO)O[C@H]12`, the Potency is reported as “inactive”. In the case of `Cc1cc(CCCOc2c(C)cc(-c3noc(C(F)(F)F)n3)cc2C)on1`, the Potency is reported as “inactive”. In the case of `CC(C)OC(=O)C(C(=O)OC(C)C)=C1SC=CS1`, the Potency is reported as “inactive”. With `CC(C)CCCC(=O)O` the Potency was “inactive”. With `CCCCCCCCCCC(=O)O` the Potency was “inactive”. For `CCNS(=O)(=O)c1ccc(C)cc1`, the Potency was “inactive”. With `C/C=C(\C)C#N` the Potency was “inactive”. For `CCCc1ccc(O)c(OC)c1`, the Potency was “inactive”. With `Clc1nnc(Cl)c2ccccc12` the Potency was “inactive”. With `CC(C)(c1ccc(Oc2ccc3c(c2)C(=O)OC3=O)cc1)c1ccc(Oc2ccc3c(c2)C(=O)OC3=O)cc1` the Potency was “inactive”. In the case of `Cc1ccc2c(c1)C(=O)c1ccccc1C2=O`, the Potency is reported as “inactive”. In the case of `O=C(O)c1c(Cl)cccc1Cl`, the Potency is reported as “inactive”. With `CCCCCCCCCI` the Potency was “inactive”. In the case of `Cc1ccnc(N)c1`, the Potency is reported as “inactive”. For `C=CC(=O)OCC(O)COc1ccccc1` (stereo not given), the Potency was “inactive”. In the case of `CCOC(=O)OC(C)OC1=C(C(=O)Nc2ccccn2)N(C)S(=O)(=O)c2ccccc21` (stereo not given), the Potency is reported as “inactive”. With `Cc1ccc(=O)n(-c2ccccc2)c1` the Potency was “inactive”. For `Oc1cn2c(n1)Nc1ccc(Cl)c(Cl)c1C2`, the activity change, negative = cytotoxicity was -5.66% [at 13.5 µM] (inactive). With `CCOC(=O)c1ccc(OC(=O)CCCCCN=C(N)N)cc1` the Potency was “inactive”. With `O=CN1CCCCC1` the Potency was “inactive”. In the case of `Cc1[nH]c(=O)c(C#N)cc1-c1ccc2nccn2c1`, the Potency is reported as “inactive”. With `CCCCCCCCN(C)CCCCCCCC` the Potency was “inactive”. For `CCCCC/C=C/CC1CC(=O)OC1=O` (stereo not given), the Potency was “inactive”. For `CCC(C)c1nccnc1OC` (stereo not given), the Potency was “inactive”. For `CCCCCCOC(=O)CCCCC`, the Potency was “inactive”. In the case of `CC1(C)[C@H]2CC[C@]1(C)C(=O)C2`, the Potency is reported as “inactive”. For `CCCC(C)C`, the Potency was “inactive”. With `Nc1cc(S(=O)(=O)O)ccc1O` the Potency was “inactive”. In the case of `CC(CCl)OC(C)CCl` (stereo not given), the Potency is reported as “inactive”. For `CN1CCC(=C2c3ccccc3CC(=O)c3sccc32)CC1`, the Potency was “inactive”. In the case of `Cc1ccnc(NS(=O)(=O)c2ccc(N)cc2)n1`, the Potency is reported as “inactive”.
